Laboratory results: PubChem BioAssay (NCI)
The panel holds about 79,000 compounds, 15% with a hit somewhere; the sample as a whole holds those more often. A number with no mark means an inactive call. Calls of active or inactive are those of the source. Rule as the data show it: active = growth inhibition above about 70%; inactive = the rest.

Assay: NCI Yeast Anticancer Drug Screen. Data for the cln2 rad14 strain (AID 165);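 also: 0% = growth equal to vehicle treated cultures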
Settings: S. cerevisiae cln2 rad14 strain, hits give high values
Experimental: Growth inhibition of yeast strains with defined genetic alterations is measured as a screen for potential anti-cancer activity. Selected strains with alterations in DNA damage repair or cell cycle control were exposed to compounds and growth inhibition was measured relative to vehicle treated controls. The strain used in this assay is cln2 rad14

[1] = at 5.0 µM (retest, dose inferred, filed as 0.5)
[2] = at 50.0 µM (retest, dose inferred, filed as 5.0)

Oc1ccccc1C(c1ccccc1O)C(Cl)(Cl)Cl
growth inhibition [1]: 97% (active)
growth inhibition [2]: 96% (active)
growth inhibition (at 50.0 µM): 95% (active)

CN(C)CCC(/C=C/c1ccccc1)=N\Nc1c(F)c(F)c(F)c(F)c1F
growth inhibition [1]: -3%
growth inhibition [2]: 6%
growth inhibition (at 50.0 µM): -3.55%

CN(C)c1cccc(F)c1C(=O)NC(=O)Nc1ccc(Cl)cc1
growth inhibition [1]: 51%
growth inhibition [2]: -2%
growth inhibition (at 50.0 µM): 72% (active)

C=CCC(O)C(=O)OC1CC(C)CCC1C(C)(C)c1ccccc1 (configuration not stated)
growth inhibition [1]: -6%
growth inhibition [2]: 98% (active)
growth inhibition (at 50.0 µM): 98.8% (active)

CC(=O)C(=Cc1ccc(C=C(C(C)=O)C(C)=O)cc1)C(C)=O
growth inhibition [1]: 11%
growth inhibition [2]: 8%
growth inhibition (at 50.0 µM): 46.4%

CCC[CH2][Sn]([CH2]CCC)([O]C(=O)c1cc(F)cc(F)c1)[O]C(=O)c1cc(F)cc(F)c1
growth inhibition [1]: 18%
growth inhibition [2]: 18%
growth inhibition (at 50.0 µM): 36.2%

C=CCOc1ccc(N=NC(C#N)C#N)cc1
growth inhibition [1]: 0%
growth inhibition [2]: 90% (active)
growth inhibition (at 50.0 µM): 58%

COc1ccccc1NC(=O)CC(=O)N1N=C(C)C(N=Nc2ccc(C(=O)O)cc2)C1=O (configuration not stated)
growth inhibition [1]: -2%
growth inhibition [2]: 7%
growth inhibition (at 50.0 µM): 27.9%

O=[N+]([O-])c1ccc2c(c1)Cc1cc(O)c(I)cc1-2
growth inhibition [1]: -10%
growth inhibition [2]: 91% (active)
growth inhibition (at 50.0 µM): 95.2% (active)

CC(C(O)c1ccccc1)C(O)(C(F)(F)F)C(F)(F)F (configuration not stated)
growth inhibition [1]: 1%
growth inhibition [2]: -4%
growth inhibition (at 50.0 µM): 15.5%

CC(=O)N1c2ccccc2C2=NN=C(N(C)C)SC21 (configuration not stated)
growth inhibition [1]: -20%
growth inhibition [2]: 97% (active)
growth inhibition (at 50.0 µM): 83.8% (active)

COC(=O)CCC(NC(=S)N/N=C/c1ccccn1)C(=O)OC (configuration not stated)
growth inhibition [1]: -11%
growth inhibition [2]: 33%
growth inhibition (at 50.0 µM): 60.8%

CCCCCCCCCCCCCCSC(=NC)NC
growth inhibition [1]: 99% (active)
growth inhibition [2]: 99% (active)
growth inhibition (at 50.0 µM): 98.9% (active)

CCC(=O)/C(=C\I)c1ccccc1
growth inhibition [1]: 8%
growth inhibition [2]: 8%
growth inhibition (at 50.0 µM): 89.9% (active)
